Reference: PubChem BioAssay AID1159580 (chemical genetic matrix, 2015)
Out of some 5,500 compounds screened, about 2,000 (36%) were called active. Not shown: some 18% with an inconclusive outcome. Some of the results follow. A number with no mark means an inactive call. Rule as the data show it: active = normalized growth mostly below about 0.91 (no sharp cut-off); inconclusive = no clear call, values can overlap the other calls; inactive = mostly above about 0.92.

Assay: chemical genetic growth profiling, strain panel (AID 1159580);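 also: tested at 20 µM; growth read once vehicle control cultures reached saturation at 30 °C; 1 = growth at the plate median or of vehicle wells; lower values mean less growth of the strain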
Settings: growth OD

O=C(O)c1cc(O)c(O)c(O)c1
normalized growth (S. cerevisiae deletion strains, locus YJR066W, strain TOR1, active compounds read low): 0.929 | normalized growth (S. cerevisiae deletion strains, locus YKL009W, strain mrt4, active compounds read low): 1.03 | normalized growth (S. cerevisiae deletion strains, locus YKL068W, active compounds read low): 1 | normalized growth (S. cerevisiae deletion strains, locus YKL085W, strain MDH1 (second series), active compounds read low): 1.03 | normalized growth (S. cerevisiae deletion strains, locus YKL085W, strain MDH1, active compounds read low): 1.03 | normalized growth (S. cerevisiae deletion strains, locus YKL160W, strain elf1, active compounds read low): 1.05 | normalized growth (S. cerevisiae deletion strains, locus YKR001C, strain vps1, active compounds read low): 1.07 | normalized growth (S. cerevisiae deletion strains, locus YKR026C, strain gcn3, active compounds read low): 1.02 | normalized growth (S. cerevisiae deletion strains, locus YKR091W, strain srl3, active compounds read low): 1.01 | normalized growth (S. cerevisiae deletion strains, locus YLL001W, strain dnm1, active compounds read low): 0.997 | normalized growth (S. cerevisiae deletion strains, locus YLL026W, active compounds read low): 1 | normalized growth (S. cerevisiae deletion strains, locus YLL041C, strain sdh2, active compounds read low): 1.04 | normalized growth (S. cerevisiae deletion strains, locus YLR027C, strain aat2, active compounds read low): 1.04 | normalized growth (S. cerevisiae deletion strains, locus YLR039C, strain RIC1, active compounds read low): 1.34 [resistant] (active) | normalized growth (S. cerevisiae deletion strains, locus YLR058C, strain SHM2, active compounds read low): 1.06 | normalized growth (S. cerevisiae deletion strains, locus YLR102C, strain apc9, active compounds read low): 1.02 | normalized growth (S. cerevisiae deletion strains, locus YLR113W, strain HOG1, active compounds read low): 0.985 | normalized growth (S. cerevisiae deletion strains, locus YLR221C, strain rsa3, active compounds read low): 0.981 | normalized growth (S. cerevisiae deletion strains, locus YLR258W, strain gsy2, active compounds read low): 1.05 | normalized growth (S. cerevisiae deletion strains, locus YLR262C, strain YPT6 (second series), active compounds read low): 1.03 | normalized growth (S. cerevisiae deletion strains, locus YLR262C, strain YPT6, active compounds read low): 1.26 | normalized growth (S. cerevisiae deletion strains, locus YLR268W, strain sec22, active compounds read low): 1.04 | normalized growth (S. cerevisiae deletion strains, locus YLR320W, strain mms22, active compounds read low): 1.02 | normalized growth (S. cerevisiae deletion strains, locus YLR330W, strain CHS5, active compounds read low): 1.03 | normalized growth (S. cerevisiae deletion strains, locus YLR342W, strain FKS1 (second series), active compounds read low): 1.05 | normalized growth (S. cerevisiae deletion strains, locus YLR342W, strain FKS1, active compounds read low): 1.03 | normalized growth (S. cerevisiae deletion strains, locus YLR357W, strain rsc2, active compounds read low): 1.06 | normalized growth (S. cerevisiae deletion strains, locus YLR370C, strain arc18, active compounds read low): 1.02 | normalized growth (S. cerevisiae deletion strains, locus YLR371W, strain rom2, active compounds read low): 1.05 | normalized growth (S. cerevisiae deletion strains, locus YLR384C, strain iki3, active compounds read low): 1.02 | normalized growth (S. cerevisiae deletion strains, locus YLR418C, strain cdc73, active compounds read low): 1.11 | normalized growth (S. cerevisiae deletion strains, locus YML016C, strain PPZ1, active compounds read low): 1.03 | normalized growth (S. cerevisiae deletion strains, locus YML032C, strain rad52, active compounds read low): 1.03 | normalized growth (S. cerevisiae deletion strains, locus YML120C, strain ndi1, active compounds read low): 1.01 | normalized growth (S. cerevisiae deletion strains, locus YML124C, strain tub3, active compounds read low): 1.02 | normalized growth (S. cerevisiae deletion strains, locus YMR058W, strain fet3, active compounds read low): 1.01 | normalized growth (S. cerevisiae deletion strains, locus YMR078C, strain ctf18, active compounds read low): 1.03 | normalized growth (S. cerevisiae deletion strains, locus YMR125W, strain sto1, active compounds read low): 1.03 | normalized growth (S. cerevisiae deletion strains, locus YMR129W, active compounds read low): 1.03 | normalized growth (S. cerevisiae deletion strains, locus YMR205C, strain PFK2, active compounds read low): 1.06 | normalized growth (S. cerevisiae deletion strains, locus YMR223W, strain ubp8, active compounds read low): 1.02 | normalized growth (S. cerevisiae deletion strains, locus YMR231W, strain pep5, active compounds read low): 1.01 | normalized growth (S. cerevisiae deletion strains, locus YMR307W, strain GAS1, active compounds read low): 1.24 | normalized growth (S. cerevisiae deletion strains, locus YNL067W, strain RPL9B, active compounds read low): 1.02 | normalized growth (S. cerevisiae deletion strains, locus YNL071W, strain lat1, active compounds read low): 1.06 | normalized growth (S. cerevisiae deletion strains, locus YNL183C, strain NPR1, active compounds read low): 0.933 | normalized growth (S. cerevisiae deletion strains, locus YNL209W, strain ssb2, active compounds read low): 1.01 | normalized growth (S. cerevisiae deletion strains, locus YNL233W, strain BNI4, active compounds read low): 1.08 | normalized growth (S. cerevisiae deletion strains, locus YNL248C, strain rpa49, active compounds read low): 1.08 | normalized growth (S. cerevisiae deletion strains, locus YNL250W, strain rad50, active compounds read low): 1.05 | normalized growth (S. cerevisiae deletion strains, locus YNL271C, strain bni1, active compounds read low): 1.01 | normalized growth (S. cerevisiae deletion strains, locus YNL298W, strain CLA4, active compounds read low): 1.01 | normalized growth (S. cerevisiae deletion strains, locus YNL307C, strain MCK1, active compounds read low): 1.03 | normalized growth (S. cerevisiae deletion strains, locus YNL322C, strain KRE1 (second series), active compounds read low): 1.03 | normalized growth (S. cerevisiae deletion strains, locus YNR049C, strain mso1, active compounds read low): 1.01 | normalized growth (S. cerevisiae deletion strains, locus YNR052C, strain pop2, active compounds read low): 1.01 | normalized growth (S. cerevisiae deletion strains, locus YOL006C, strain TOP1, active compounds read low): 1.36 | normalized growth (S. cerevisiae deletion strains, locus YOL012C, strain htz1): 0.913 | normalized growth (S. cerevisiae deletion strains, locus YOL147C, strain pex11, active compounds read low): 1.02 | normalized growth (S. cerevisiae deletion strains, locus YOR001W, strain rrp6, active compounds read low): 0.981 | normalized growth (S. cerevisiae deletion strains, locus YOR061W, strain CKA2, active compounds read low): 1.04 | normalized growth (S. cerevisiae deletion strains, locus YOR069W, strain VPS5, active compounds read low): 1.03 | normalized growth (S. cerevisiae deletion strains, locus YOR070C, strain gyp1, active compounds read low): 1.02 | normalized growth (S. cerevisiae deletion strains, locus YOR080W, strain dia2, active compounds read low): 1.01 | normalized growth (S. cerevisiae deletion strains, locus YOR083W, strain WHI5, active compounds read low): 0.995 | normalized growth (S. cerevisiae deletion strains, locus YOR106W, strain vam3, active compounds read low): 1.05 | normalized growth (S. cerevisiae deletion strains, locus YOR136W, strain idh2, active compounds read low): 1.02 | normalized growth (S. cerevisiae deletion strains, locus YOR144C, strain elg1, active compounds read low): 1.01 | normalized growth (S. cerevisiae deletion strains, locus YOR184W, strain ser1, active compounds read low): 1.05 | normalized growth (S. cerevisiae deletion strains, locus YOR231W, strain MKK1, active compounds read low): 0.971 | normalized growth (S. cerevisiae deletion strains, locus YOR265W, strain rbl2, active compounds read low): 1 | normalized growth (S. cerevisiae deletion strains, locus YOR270C, strain vph1, active compounds read low): 1.17 | normalized growth (S. cerevisiae deletion strains, locus YOR290C, strain snf2, active compounds read low): 1.05 | normalized growth (S. cerevisiae deletion strains, locus YOR316C, strain cot1, active compounds read low): 1.02 | normalized growth (S. cerevisiae deletion strains, locus YPL051W, strain arl3, active compounds read low): 1.04 | normalized growth (S. cerevisiae deletion strains, locus YPL055C, strain LGE1, active compounds read low): 1.1 | normalized growth (S. cerevisiae deletion strains, locus YPL078C, strain atp4, active compounds read low): 1.05 | normalized growth (S. cerevisiae deletion strains, locus YPL106C, strain sse1, active compounds read low): 1.06 | normalized growth (S. cerevisiae deletion strains, locus YPL240C, strain hsp82, active compounds read low): 1.01 | normalized growth (S. cerevisiae deletion strains, locus YPL256C, strain CLN2, active compounds read low): 0.968 | normalized growth (S. cerevisiae deletion strains, locus YPR119W, strain clb2, active compounds read low): 1.05 | normalized growth (S. cerevisiae deletion strains, locus YPR141C, strain kar3, active compounds read low): 1.02 | normalized growth (S. cerevisiae deletion strains, locus YPR163C, strain tif3, active compounds read low): 1.03 | normalized growth (S. cerevisiae deletion strains, locus YPR167C, strain met16, active compounds read low): 1.05 | normalized growth (S. cerevisiae deletion strains, strain wtn01, active compounds read low): 1.03 | normalized growth (S. cerevisiae strains, strain wild type, active compounds read low): 1.07
